Records with an inconclusive call do not appear. Calls of active or inactive are those of the source. The call rests on the fitted dose curve.

The target of this experiment is Peroxisome proliferator-activated receptor delta (Homo sapiens) (UniProt Q03181). Kind of experiment: qHTS assay to identify small molecule agonists of the peroxisome proliferator-activated receptor delta (PPARd) signaling pathway (AID 743212). The conditions noted are these: HEK293H PPARd-UAS-bla, beta-lactamase FRET ratio, 17 h; series mostly up to 62.6 µM. From the text: U.S. Tox21 Program National Center for Advancing Translational Sciences [NCATS] NIH Chemical Genomics Center [NCGC] U.S. Environmental Protection Agency [EPA] National Institutes of Environmental Health Sciences [NIEHS] National Toxicology Program [NTP] U.S. Food and Drug Administration [FDA] Tox21 Assay Overview: The peroxisome proliferator-activated receptors (PPARs) are lipid-activated transcription factors of the nuclear receptor superfamily with three distinct subtypes namely PPAR alpha, PPAR delta (PPARd) and PPAR gamma. All these subtypes heterodimerizes with Retinoid X receptor (RXR) and have different physiological functions. […] To identify the compounds that activate PPAR-delta signaling, GeneBLAzer PPAR delta UAS-bla HEK293H cell line (Invitrogen, Carlsbad, CA, USA) containing a beta-lactamase reporter gene under the control of an Upstream Activator Sequence (UAS) was used to screen the Tox21 compound library.
Peroxisome proliferator-activated receptor delta (Homo sapiens), sequence (Q03181 whole entry, looked up): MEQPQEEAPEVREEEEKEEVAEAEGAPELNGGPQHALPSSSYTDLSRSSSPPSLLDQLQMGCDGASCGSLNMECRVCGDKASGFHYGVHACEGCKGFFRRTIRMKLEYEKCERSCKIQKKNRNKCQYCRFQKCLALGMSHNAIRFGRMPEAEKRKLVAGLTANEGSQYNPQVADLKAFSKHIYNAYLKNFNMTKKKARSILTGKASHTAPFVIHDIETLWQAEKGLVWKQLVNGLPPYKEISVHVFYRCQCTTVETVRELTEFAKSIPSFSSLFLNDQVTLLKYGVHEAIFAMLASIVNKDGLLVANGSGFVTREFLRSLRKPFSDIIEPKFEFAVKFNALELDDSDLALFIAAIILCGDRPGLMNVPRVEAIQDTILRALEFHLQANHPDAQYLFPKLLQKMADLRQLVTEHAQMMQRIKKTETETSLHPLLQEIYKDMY
Tox21 Assay Protocol Summary: PPARd-bla cells were dispensed at 3000 cells/6uL/well in 1536-well black wall/clear bottom plates using a Multidrop Combi (Thermo Fisher Scientific, Waltham, MA) dispenser. After the assay plates were incubated at 37 C and 5% CO2 for 5 h, 23 nL of compounds dissolved in DMSO, positive controls or DMSO only was transferred to the assay plate by a Pintool station (Kalypsys, San Diego, CA). The assay plates were incubated at 37C for 17 h. After 1 uL of LiveBLAzerTM B/G FRET substrate was added using a Bioraptr Flying Reagent Dispenser (FRD) workstation (Beckman Coulter, Indianapolis, IN, USA), the plates were incubated at room temperature for 2 h, and fluorescence intensity was measured by an Envision plate reader (PerkinElmer, Shelton, CT).
`O=NN1CCCCC1`: the result was inactive. On to `CCCSP(=O)(OCC)Oc1ccc(Br)cc1Cl` (stereo not given), for which the outcome was inactive. To `CCCCN(CCCCO)N=O` belongs “inactive”; to `CCC(Cl)[N+](=O)[O-]` (stereo not given), “inactive”; to `O=C(Nc1ccccc1)c1ccccc1I`, “inactive”. Then `C[C@]1(O)CC[C@H]2[C@@H]3CCC4=CC(=O)CC[C@]4(C)[C@@]3(F)[C@@H](O)C[C@@]21C`, with “inactive”; and `CC1CCC(=O)O1` (stereo not given), with “inactive”; and `CCC1(c2ccccc2)C(=O)N=C(O)NC1=O` (stereo not given), with “inactive”.

Turning to `O=[N+]([O-])c1cccc(O)c1`, the outcome was inactive. Then `Cc1ncsc1CCCl`, with “inactive”; and `CC(C)COP(=O)(OCC(C)C)OCC(C)C`, with “inactive”; and `CCOP(=O)(N=C1SCCS1)OCC`, with “inactive”.

As for `c1cc2c(c(N3CCNCC3)c1)OCCO2`, the result was inactive.

Take `O=C1CN2CCOC2(c2ccccc2Cl)c2cc(Cl)ccc2N1` (stereo not given): the result was inactive.

With `N#Cc1ccncc1`, the outcome was inactive. To `O=[N+]([O-])c1ccc2c3c(cccc13)CC2` belongs “inactive”. Then `C=C(C)[C@@H]1CC=C(C=O)CC1`, with “inactive”. Then `O=C(O)c1ccc2[nH]cc(CCCCN3CC=C(c4ccccc4)CC3)c2c1`, with “inactive”. Turning to `ClC(Br)Br`, the outcome was inactive. Then `COC(=O)c1ccccc1S(=O)(=O)NC(=O)N(C)c1nc(C)nc(OC)n1`, with “inactive”; and `Cc1cc(C)nc(Nc2ccccc2)n1`, with “inactive”. Then `Cc1coc2c1CCC(C)C2` (stereo not given), with “inactive”; and `O=[N+]([O-])c1cc(Cl)c(Cl)c(Cl)c1`, with “inactive”; and `CC1=NNC(=O)N(/N=C/c2cccnc2)C1`, with “inactive”. Then `Cc1ccccc1CO[C@@H]1C[C@@]2(C(C)C)CC[C@]1(C)O2`, with “inactive”. Regarding `CC1(C(=O)Nc2ccc(O)c(Cl)c2Cl)CCCCC1`, the outcome was inactive. Then `N#Cc1c(Cl)cccc1Cl`, with “inactive”; and `COP(=S)(OC)Oc1ccc(S(N)(=O)=O)cc1`, with “inactive”; and `O=C(NCO)NCO`, with “inactive”. Consider `CCCCOC(=O)[C@@H](C)Oc1ccc(Oc2ccc(C#N)cc2F)cc1`, for which the result was inactive. Consider `ClCC(Cl)Cl`, for which the outcome was inactive. `NC(=O)c1cc([N+](=O)[O-])cc([N+](=O)[O-])c1`: the outcome was inactive. Then `Fc1cc(Br)ccc1CBr`, with “inactive”. Then `O=[N+]([O-])c1ccc(CBr)cc1`, with “inactive”; and `CC(=O)CC(c1ccc(Cl)cc1)c1c(O)c2ccccc2oc1=O` (stereo not given), with “inactive”. To `NC(=S)C(N)=S` belongs “inactive”. As for `CCC(=O)C(CCN(C)C)(c1ccccc1)c1ccccc1`, the result was inactive.

As for `CN(C)CCc1ccc(O)cc1`, the outcome was inactive.

As for `CC(CC(C#N)(c1ccccc1)c1ccccc1)N(C)C` (stereo not given), the result was inactive. Then `CC(C)CC(N(C)C)C1(c2ccc(Cl)cc2)CCC1` (stereo not given), with “inactive”.
